Results: PubChem BioAssay (NCI)
About 79,000 compounds went through this panel and 15% of them were active in at least one assay; those are over-represented in the sample as a whole. Unmarked numbers belong to inactive results. Calls of active or inactive are those of the source. Rule as the data show it: active = growth inhibition above about 70%; inactive = the rest.

What was measured:
[1] = NCI Yeast Anticancer Drug Screen. Data for the rad50 strain (AID 155);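 also: 0% = growth of vehicle-only cultures of the same strain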; details: S. cerevisiae rad50 strain growth inhibition; at 50.0 µM; hits give high values
Summary of the method: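 A DNA repair-deficient yeast mutant serves as the test organism; compound-induced growth inhibition is calculated against vehicle-treated cells.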

[2] = NCI Yeast Anticancer Drug Screen. Data for the mec2-1 strain (AID 157); details: S. cerevisiae mec2-1 strain, at 50.0 µM, hits give high values
Summary of the method: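 Strain: mec2-1 (DNA repair/cell cycle alteration). Compound exposure, then growth measured; inhibition expressed relative to vehicle.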

[3] = NCI Yeast Anticancer Drug Screen. Data for the sgs1 mgt1 strain (AID 161);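 also: 0% = growth of cultures given vehicle only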; details: S. cerevisiae sgs1 mgt1 strain, at 50.0 µM, hits give high values
Summary of the method: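 Mutant yeast exposed to compound; growth scored against vehicle-only wells.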

[4] = NCI Yeast Anticancer Drug Screen. Data for the cln2 rad14 strain (AID 165);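 also: 0% = growth equal to vehicle treated cultures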; details: S. cerevisiae cln2 rad14 strain, at 50.0 µM, hits give high values
Summary of the method: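 Compounds are applied to the cln2 rad14 yeast strain, and growth is then compared with that of vehicle-treated cultures to give inhibition.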

[5] = NCI Yeast Anticancer Drug Screen. Data for the bub3 strain (AID 167); details: S. cerevisiae bub3 mutant strain, at 50.0 µM, hits give high values
Summary of the method: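 Inhibition values come from growth of compound-treated mutant yeast normalised to vehicle-treated controls.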

[6] = NCI Yeast Anticancer Drug Screen. Data for the mlh1 rad18 strain (AID 175); details: S. cerevisiae mlh1 rad18 strain growth inhibition; at 50.0 µM; hits give high values
Summary of the method: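 Read-out is yeast growth inhibition, calculated against vehicle-only controls. The compound was applied to a strain engineered with DNA damage repair alterations.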

SMILES	growth inhibition [1] [%]	growth inhibition [2] [%]	growth inhibition [3]	growth inhibition [4] [%]	growth inhibition [5] [%]	growth inhibition [6] [%]
CCC(c1ccc(N(C)C)cc1)C1NC(=S)NC1=O (configuration not stated)	-4.2	-27.8	-17.6%	0.85	11.8	
CC12CCC(CC1)C(C)(C)O2	-1.95	3.3	-2.5%	9.6	-1.25	4.7
CC1OC(Oc2c(-c3cc(O)c(O)c(O)c3)oc3cc(O)cc(O)c3c2=O)C(O)C(O)C1O (configuration not stated)	-14.2	-16.8	-8%	9.75	-21.2	-13.6
S=c1[nH]nc(NC2CCCCC2)s1	-4.4	-12				
Cc1ccc2c(/C=C/c3ccc(N(C)C)cc3)ccc(C(C)C)cc1-2	-5.4	-41.3	19.1%	1.75	-22.2	-53.2
CCN(CC)C(=O)c1cccnc1	0.8	-46.9	-33%	14.2	-20.4	18.6
COc1ccc(NC(=S)Nc2ccccn2)cc1	-9.3	-12.3				
O=C(/C=C/C=C/c1ccccc1)c1ccc(Cl)cc1	-12.3	-27.4				
CN1C(=S)c2ccccc2S1(=O)=O	-6.6	-14.4				
OCCN(CCO)C(CO)(CO)CO	0.7	-12.8				
O=C1c2ccccc2C(=O)N1CNc1ccc(Cl)cn1	-18.9	-43.9				
COc1ccc(C(=O)CC2CCCC(CC(=O)c3ccc(OC)cc3)N2C)cc1 (configuration not stated)	5.4	-6.05				
CCN(CC)C(C(=O)Nc1ccccc1)C(=O)Nc1ccccc1	3.7	2.8				
C=C1CC2(C)CCC(OC(=O)C3(C)OC3C)C(C)(OC(C)=O)C2CC1=C(C)C (configuration not stated)	7.7	-36.8	7.55%	16.2	-4.85	-55
COc1cc(Oc2c(C)c(Cl)c(OC)c(Cl)c2OC)c2c(c1Cl)COC2=O	28.5	-6.45	15.6%	17.6	-5.75	
Nc1ccccc1SC1CC(=O)N(c2ccccc2Cl)C1=O (configuration not stated)	-18.4	-33.1				
CCCCCCC(=O)CCCC(C)CCCC(C)C (configuration not stated)	-13.5					
N#CC1(C#N)N[C@@H](c2ccsc2)[C@H]2C(=O)N(c3ccccc3)C(=O)[C@H]21	5.6	-8.2	3.75%	8.5	-6.95	
O=S(=O)(O)c1ccc(-c2ccccc2)cc1	-0.4	-16.1				
NC1N=C(c2ccc(Cl)cc2)C2=C(N1)c1ccccc1CC2 (configuration not stated)	-7.1	0.9	-0.75%	8.05	18.9	
Cc1ccc(CNc2ccc(I)cc2)cc1	37.5	37.9				
COC(=O)C(=O)C(C(=O)C(=O)Nc1ccccc1OC)c1nc2ccc([N+](=O)[O-])cc2[nH]c1=O (configuration not stated)	16.4	19.4	10.9%	-19.6	36.1	21.6
CC1CCN(c2ccc([N+](=O)[O-])cc2[N+](=O)[O-])CC1	42.2	3.85				
COc1ccccc1Oc1ccc(N=Cc2ccc(C)cc2)cc1	-16.4	-25.3				
Cc1cc(N(CCC#N)CCC#N)ccc1/C=N/NC(=O)c1cc(Cl)ccc1O	-1.8	-18.3	-40.8%	-9.2	-23.7	
CCOC(=O)/C=C(\C)Nc1ccc(F)cc1	-0.5	-17.6				

SMILES	growth inhibition [1] [%]	growth inhibition [2] [%]	growth inhibition [3]	growth inhibition [4] [%]	growth inhibition [5] [%]	growth inhibition [6] [%]
O=C(Cc1nc2ccccc2[nH]c1=O)N/N=C/c1ccc2c(c1)CCC2	-30.2	-28.6				
COc1ccc(C(C(N)=O)N2CCCC2)cc1 (configuration not stated)	1	-19.6				
O=C(O)c1cc(C(=O)O)cc([N+](=O)[O-])c1	-3.75	-5.9	4.75%	0.25	8.3	
C[Si](C)(CCl)N[Si](C)(C)CCl	-23.6	-33.9				
CCCCCCCCCC(O)CCCCC (configuration not stated)	-1.85	-21.2				
C[N+]12CCC34c5ccccc5NC3C3C(CC(=O)[O-])OCC=C(C1)C3CC42 (configuration not stated)	-7.55	-45				
CC(C)/C(Cl)=N/OC(=O)Nc1cccc(C(F)(F)F)c1	35.7	38.3	85% (active)	24.8	65.5	
CCOc1ccc(NC(=S)NC2CCCCCCCCCCC2)cc1	15.7	10.1				
Cc1ccc(CNc2ccc(F)cc2)cc1	29.9	28.9				
COc1ccc(CC2C(=O)NC(=O)NC2=O)cc1OCc1ccccc1	14.7	-1.75	-14.1%	-10	-17.4	-44.6
Cc1ccc2oc(C)[n+](CCC(=O)O)c2c1	15.7	6.45				
COc1ccc(OC)c(N(CN2C(=O)CCC2C(=O)O)C(C)=O)c1 (configuration not stated)	10.2	10.2	-13.3%	1.05	-17.7	-23.3
O=C(NC1=NC2C=CC([N+](=O)[O-])=CC2S1)C(=O)Nn1c(=S)[nH]c2ccccc2c1=O (configuration not stated)	6.8	-14.9	20.2%	10.8	20.7	24.1
NC(=S)NS(=O)(=O)c1ccc(N)cc1	-24.6	-38.2	-6%	4.35	-16.4	8.3
C=CCNC1=C2C[C@@H](C)C[C@@H](OC)[C@@H](OC(=O)CCCN)[C@H](C)/C=C(\C)[C@@H](OC(N)=O)[C@H](OC)/C=C\C=C(/C)C(=O)NC(=CC1=O)C2=O	-5.15	-0.55	14.2%	13.2	20.6	4.6
CCCCCC(O)(CCCCC)CCCCCCCCC1=C(O)c2ccccc2C(=O)C1=O	-17.7	-18.6	-0.15%	5.75	1	-79.2
N=C1N=C(N)CS1	2.6	-10	3.8%	12.4	25.9	3.85
CN(C)c1ccc(/C=N/n2c(-c3ccccc3)nc3ccccc3c2=O)cc1	14.3	14.2	43.8%	13.4	50.8	-41
C=C1C(=O)OC2CC(C)C3(O)CCC(=O)C3(C)CC12 (configuration not stated)	-14.8	-24.9	-5.2%	4.45	-18.4	-33.5
N/N=C(\C(=O)Nc1ccc([N+](=O)[O-])cc1)C(C1=Nc2cc([N+](=O)[O-])ccc2NC1)[N+](=O)[O-] (configuration not stated)	34.7	11.7	12.8%	-41.5	5	16.9
O=C(O)CCCC(=O)Nn1c(Cc2ccc(Cl)cc2)n[nH]c1=O	7.75	-13.1	34.5%	-6.3	-7.15	-1.85
C/C(O)=C/c1nc2sc(C)c(C)c2c(=O)s1	14.4	9.35	9.85%	5.5	15.2	-16.5
COc1ccc2cc1Oc1ccc(cc1)C[C@@H]1c3cc(c(OC)cc3CCN1C)Oc1c(OC)c(OC)cc3c1[C@H](C2)N(C)CC3	22.1	-19.9	6.25%	5.1	9.4	-49.9
O=C1c2ccccc2-c2c1c1ccccc1c(=O)n2-c1cccnc1	63.5	6.95	26.2%	32.3	6	-9.05
C[C@@H]1C[C@@H]2OC(=O)[C@]3(C)[C@H]2[C@@H](OC3(C)O)[C@]2(C)C(=O)C=C[C@@H]12 (some centres not stated)	-27.6	-45.6	-40.4%	-12.7	-48.6	-35.5
NC(Cc1ccc(S(=O)(=O)O)cc1)C(=O)NC(Cc1ccc(S(=O)(=O)O)cc1)C(=O)NC(Cc1ccc(S(=O)(=O)O)cc1)C(=O)NC(Cc1ccc(S(=O)(=O)O)cc1)C(=O)O (configuration not stated)	-6.5	5.65	5.2%	-2.3	5.85	8.85
